Most compounds without a hit are left out; they make up all but 6% or so of the library.
DRD3 agonist: D3 dopamine receptor (human) agonism | hit rate 0.58% among 410,000 | max activation, % | AID 652048 | D3R DiscoveRx beta-arrestin cells, luminescence, 90 min; in the data active = max activation above about 30%; also: 0% is about no effect
Target sequence (P35462 whole entry, looked up): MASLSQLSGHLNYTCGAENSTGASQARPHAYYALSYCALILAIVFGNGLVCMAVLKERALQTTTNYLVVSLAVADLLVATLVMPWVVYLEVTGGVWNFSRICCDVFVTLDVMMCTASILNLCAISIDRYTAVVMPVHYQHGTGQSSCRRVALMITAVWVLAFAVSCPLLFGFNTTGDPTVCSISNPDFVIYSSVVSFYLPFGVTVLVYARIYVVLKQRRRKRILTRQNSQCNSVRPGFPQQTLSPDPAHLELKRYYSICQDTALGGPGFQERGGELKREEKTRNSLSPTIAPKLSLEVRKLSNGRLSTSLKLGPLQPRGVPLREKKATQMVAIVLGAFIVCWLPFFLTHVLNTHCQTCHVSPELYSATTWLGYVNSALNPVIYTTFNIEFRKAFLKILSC
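Agonist-mode cell screen: cells plated at 1500/well and incubated overnight at 37 °C, then exposed to library compounds for 90 min at 37 °C. Detection reagent was added for 30–60 min at room temperature, and luminescence was read.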
D1 PAM: human D1 dopamine receptor positive modulation; hit rate 0.036% among 360,000; HEK293 TREx D1 cells, calcium flux, dopamine EC20 potentiation; potentiation, % at 10 µM; P21728; in the data active = potentiation above about 30%; also: 0% is about no effect
D3 antag: blocks the human D3 dopamine receptor. max response, negative = inhibition, %. D3R cells, DiscoveRx beta-arrestin luminescence, antagonist mode; stronger effect = lower value. P35462. hit rate 2.5% among 360,000; in the data active = max response below about -50%; inconclusive = no clear call, values can overlap the other calls; also: % is scaled to controls: 0 for no effect and ±100 for the full control effect
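Cells expressing the human receptor were seeded at 1500 cells/well, incubated overnight at 37 degrees C in 5% CO2, then exposed to library compounds with dopamine controls for 90 minutes at 37 degrees C before luminescent detection.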
D1 ag: human D1 receptor agonism; P21728; HEK293 T-REx D1 cells, calcium flux, agonist mode; activation, % at 2 µM; hit rate 1% among 360,000; in the data active = activation above about 30%; also: 0% is about no effect
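Inducible HEK293 T-REx D1 cells, force-coupled to calcium signalling, were plated at 4000 cells/well with tetracycline and held overnight at 30 C. After no-wash calcium dye loading, compound-evoked calcium rise over 180 s flagged agonists.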
D1 antag: blocks dopamine activation of the human D1 receptor. P21728. HEK293 TREx D1 cells, calcium flux, dopamine EC80; stronger effect = lower value. activity change, negative = inhibition, % at 10 µM. hit rate 3.2% among 360,000. AID 504652; in the data active = activity change below about -30%; also: % is scaled to controls: 0 for no effect and ±100 for the full control effect
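Kinetic fluorescence of a calcium dye serves as the read-out. D1-expressing Hek293 Trex cells, induced overnight at 30 C, are exposed to compound for 180 s before an EC80 dopamine addition, then read 180 s further.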
Numbers without * were called inactive; ? = inconclusive; / = not tested or not shown.

SMILES	DRD3 agonist	D1 PAM	D3 antag	D1 ag	D1 antag
CC(C)=CCN1CC[C@@]2(C)c3cc(O)ccc3C[C@@H]1C2C (stereo partly drawn)	-48.5	/	-57.9*	/	/
Oc1c(Cl)cc(Cl)cc1CN1CCN(Cc2ccccc2)CC1	-38.7	-11.2	-50.9*	2.9	-19.0
COc1ccccc1N1CCN(Cc2ccc3c(c2)OCO3)CC1	-34.9	/	-86.8*	/	/
COc1ccc(NP(=O)(Oc2ccccc2OC)Oc2ccccc2OC)cc1	7.3	-1.7	47.6	0.5	-12.5
COc1ccc(N2C(=O)CC(=O)NC2=O)cc1	-0.9	-6.2	-17.6	1.3	-78.9*
O=C(C1CCCO1)N1CCC2(CC1)OCCO2 (stereo not drawn)	13.7	5.5	-59.5*	2.9	-17.1
Fc1ccc(N2CCN(Cc3cc4c(cc3Br)OCO4)CC2)cc1	-37.1	2.8	-8.6	8.9	-2.1
NC(=O)c1c(Br)n(C2OC(CO)C(O)C2O)c2ncnc(N)c12 (stereo not drawn)	6.7	/	-4.2	/	/
CC1CCN(C(CC(=O)c2ccccc2)C(=O)c2ccccc2)CC1 (stereo not drawn)	-20.0	/	-79.0*	/	/
Fc1ccc2c(c1)nnn2C1CCN(Cc2ccccc2)CC1	-9.0	-19.6	-77.8*	0.9	-33.2*
COc1ccccc1N1CCN(Cc2ccc(Br)s2)CC1	-6.0	-6.5	-68.5*	-2.3	2.6
O=C(C1CCC(=O)N1C1CCCC1)N1CCC2(CC1)OCCO2 (stereo not drawn)	2.7	-2.3	-12.0	3.7	-18.7
C[N+]1(CCF)[C@@H]2CC[C@H]1CC(OC(=O)C(O)(c1ccccc1)c1ccccc1)C2 (stereo partly drawn)	2.4	/	/	/	/
NC(N)=N/N=C/c1ccc(N(c2ccccc2)c2ccccc2)cc1	1.2	15.3	?	16.8	85.5
CCC(=O)C(CC(C)N(C)C)(c1ccccc1)c1ccccc1 (stereo not drawn)	-26.2	/	/	/	/
CC1(C)C(C(=O)N2CCN(c3ccc(Cl)cc3)CC2)C1(C)C	-3.3	-5.7	-3.7	4.3	-4.6
N#Cc1c(Br)n(C2OC(CO)C(O)C2O)c2ncnc(N)c12 (stereo not drawn)	38.1*	/	41.4	/	/
Cc1ccc2c(c1)C1CN(C)CCC1N2C(=O)CCCN1C(=O)c2cccc3cccc(c23)C1=O (stereo not drawn)	-9.3	-16.3	2.1	1.2	-49.3*
Oc1ccc(C[C@H]2NCCc3cc(O)c(O)cc32)cc1O	22.3	-9.9	-21.0	2.4	-90.2*
C=CCN1C[C@H](C)N([C@H](c2ccc(C(=O)N(CC)CC)cc2)c2cccc(OC)c2)C[C@H]1C	-19.7	/	/	/	/
CN1C[C@H](CNC(=O)OCc2ccccc2)C[C@@H]2c3cccc4c3c(cn4C)C[C@H]21	-48.9	-4.2	-117.1*	37.4*	-86.8*
C/C(=N\N=C(N)N)c1ccccc1	-23.6	-17.3	-17.4	0.8	-38.0*
CCC(CO)NC(=O)C1C=C2c3cccc4[nH]cc(c34)CC2N(C)C1 (stereo not drawn)	15.1	-13.6	-56.7*	24.5	-86.4*
CN1CCN(c2nc(N)c(Br)c(Cl)n2)CC1	-1.6	-2.4	-68.6*	3.8	-33.9*
Cc1ccccc1-n1c(/C=C/c2c(C)[nH]c3ccccc23)nc2ccccc2c1=O	1.7	-0.1	/	9.6	6.9
SMILES	DRD3 agonist	D1 PAM	D3 antag	D1 ag	D1 antag
CN1CCN(c2ccc(/C=C3\C(=O)NC(=S)N(c4cccc(Br)c4)C3=O)o2)CC1	-3.8	-6.3	-21.1	90.4*	4.1
COC1CC(=C(c2cccs2)c2cccs2)C[N+](C)(C)C1 (stereo not drawn)	4.7	/	/	/	/
CN1CC=C(/C=C/c2ccc(-c3ccccc3)cc2)CC1	-5.0	1.4	-22.8	23.8	-40.1*
C[C@]12CC[C@H](O)C[C@H]1CC[C@@H]1[C@@H]2CC[C@]2(C)[C@@H](c3ccc(=O)oc3)C[C@H]3O[C@]132	7.7	/	/	/	/
O=c1[nH]c(O)c(/C=C2/C=CC(c3cc(Cl)ccc3Cl)=N2)c(=O)[nH]1	-5.8	5.6	-15.3	72.5*	-7.0
CCOc1ccc(-n2c(O)c(/C=C3\C=Nc4ccccc43)c(=O)[nH]c2=O)cc1	-6.0	1.6	2.8	32.2*	-5.4
